DT40 TDP1 CPT = growth inhibition of DT40 Tdp1-/-;hTDP1 cells with camptothecin (screen for TDP1 inhibitors) | Potency, µM (series often up to 46.2 µM), inactives show at the highest dose activity change, negative = growth inhibition, hits mostly inhibitors | chicken DT40 Tdp1-/-;hTDP1 cells + 20 nM CPT, ATP luminescence, 48 h | actives 12% (n = 420,000); also: % is scaled to controls: 0 for no effect and ±100 for the full control effect; nearly all actives have a fitted effect of over 55% in size
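Chicken DT40 Tdp1-/- cells complemented with human TDP1, 400 cells/well, exposed to compounds plus 20 nM camptothecin for at least 48 h at 37 C; viability read as ATP content by CellTiter-Glo luminescence.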
TDP1 block = TDP1 (human) enzyme inhibition. recombinant TDP1, AlphaScreen DNA substrate cleavage. AID 485290. Potency, µM (highest dose often 130 µM), for the others: top-dose activity change, negative = inhibition, most hits filed as inhibitors. actives 0.28% (n = 350,000). Q9NUW8; also: % is scaled to controls: 0 for no effect and ±100 for the full control effect; nearly all actives have a fitted effect of over 40% in size
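Signal: AlphaScreen proximity between streptavidin donor and anti-FITC acceptor beads on intact substrate. Reaction: Tdp1 1 nM, substrate 15 nM final, 5 min RT after 15 min compound preincubation.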
ClpP mod = qHTS Assay for Activators of ClpP. AID 651965, 2013. actives 1.9% (n = 340,000). purified B. subtilis ClpP, FRET peptide cleavage, 20 min. Potency, µM (highest dose often 57.5 µM), inactives show top-dose activity change, negative = active. ATP-dependent Clp protease proteolytic subunit (Bacillus subtilis (strain 168)), P80244; active = well fitted falling curve with a large enough effect; inconclusive = small, poorly fitted or top-dose-only effect; inactive = no such curve, though single readings can be large or run the other way; also: the source files actives as falling curves though it sought activators and does not explain the sign; nearly all actives have a fitted effect of over 65% in size
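FRET quenching reversal measured ClpP activation: 10 microg/mL B. subtilis ClpP at pH 8 with the FRET-FV decapeptide, read at 430 nm after 320 nm excitation. The 20-min minus 0-min signal was scaled between DMSO/no-enzyme wells and ADEP (5.8 microM final).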
TDP1 cell noCPT = qHTS for Inhibitors of human tyrosyl-DNA phosphodiesterase 1 (TDP1): qHTS in cells in absence of CPT; DT40 Tdp1-/- hTDP1 cells, no CPT, ATP luminescence, 48 h; Potency, µM (doses to about 46.2 µM), without a hit: top-dose activity change, negative = growth inhibition, usual class: inhibitors; actives 15% (n = 420,000); AID 686978, 2013; also: % is scaled to controls: 0 for no effect and ±100 for the full control effect; nearly all actives have a fitted effect of over 55% in size
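Cells were dispensed at 400 per well, compounds added by pin tool, plates incubated ≥48 hr at 37 °C, then CellTiter-Glo added for 30 min at room temperature before luminescence reading. Line: DT40 Tdp1-/- complemented with hTDP1; camptothecin omitted.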
Numbers without * were called inactive; ? = inconclusive; / = no result shown; ! = a repeat was not active; [ ] = remark or other dose. Shown are actives, neighbours in structure and some others; about 17% of the full set was active somewhere. Unless noted, calls follow the shape of the dose curve; as a rule, active = well fitted curve in the direction sought with a large enough effect; inconclusive = small, poorly fitted or top-dose-only effect, or another doubt; inactive = no such curve, though single readings can be large; an effect the other way counts as inactive or inconclusive. Potency is read from the fitted curve at half-maximal effect.

SMILES	DT40 TDP1 CPT	TDP1 block	ClpP mod	TDP1 cell noCPT
CCn1cc(C(=O)NCCc2ccc(OC)c(OC)c2)c(=O)c2cc(S(=O)(=O)N(C)C3CCCCC3)ccc21	?	2%	-10%	?
COc1ccc(C(=O)C2CN(C)CC2c2ccc(Cl)cc2)cc1 (configuration not stated)	18µM*	0%	1%	?
NNC(=O)CP(=O)(c1ccccc1)c1ccccc1	?	5%	2%	12µM*!
O=C(O)CNCP(=O)(O)O	-4%	12%[56.1 µM]	/	3%
C[C@H]1O[C@@H](O[C@H]2[C@@H](O)C[C@@H](O[C@H]3[C@@H](O)C[C@H](O[C@H]4CC[C@@]5(C)[C@H](CC[C@@H]6[C@@H]5CC[C@]5(C)[C@@H](C7=CC(=O)OC7)CC[C@]65O)C4)O[C@@H]3C)O[C@@H]2C)C[C@H](O)[C@@H]1O	0.32µM*	/	1%	0.11µM*
Cc1ccc(-c2nc(CN3C(=O)CN=C(c4ccccc4Cl)c4cc(Cl)ccc43)c(C)o2)cc1	16µM*	6%	-5%	15µM*
CC(C)NC[C@H](O)COc1cccc2[nH]ccc12	-23%	9%[56.1 µM]	-3%	0%
CNC(=O)Oc1cccc(-c2cn3cc(Cl)ccc3n2)c1	-16%	1%	-1%	?
CCOC(=O)C1(c2ccccc2)CCN(CCC(C#N)(c2ccccc2)c2ccccc2)CC1	13µM*	/	-2%	6.5µM*
O=C(c1cc(-c2ccc(Cl)cc2)n(-c2ccc(Cl)cc2Cl)n1)N1CCOCC1	?	-2%	-1%	?
Nc1cc(SCc2ccc(Cl)cc2Cl)ncn1	-7%	/	/	?
CCC1(C)CC(=O)NC(=O)C1	0%[21.1 µM]	2%[56.1 µM]	/	4%[21.1 µM]
COc1cc2c(cc1OC)C1C(=O)c3c(cc4c(c3O)C=CC(C)(C)O4)OC1CO2 (configuration not stated)	1.3µM*	21%[56.1 µM]	/	0.73µM*
COc1cc([C@@H]2c3cc4c(cc3C[C@H]3COC(=O)[C@@H]32)OCO4)cc(OC)c1O	0.071µM*	1%	-1%	0.032µM*
CN1CCc2cc(O)cc3c2C1Cc1ccc(O)c(O)c1-3 (configuration not stated)	2.6µM*	6%[56.1 µM]	/	2.1µM*
CCCOC(=O)Cc1ccc(OCC(=O)N(CC)CC)c(OC)c1	-24%	/	/	?
CSc1ccc(CNC(C)C(O)c2ccccc2)cc1 (configuration not stated)	-30%	8%	/	?
Cc1ccc(S(=O)(=O)c2nc(-c3ccccc3Cl)oc2N(C)C2CCN(C)CC2)cc1	?	6%	-8%	?
CC1(C)CSC(=NCc2ccccc2)N1	2%	3%	-1%	-7%
Cc1occc1C(=O)Nc1cccc(-c2nc(CNC(=O)c3cccc(C#CC(C)(C)O)c3)c(C)o2)c1	-4%[9.04 µM]	/	/	21µM*
CC(C)CCNC(=O)c1c(N)n(Cc2ccc3c(c2)OCO3)c2nc3ccccc3nc12	?	1%	28µM*	?
CCOc1ccc(NC(=O)Cn2cc(C(=O)c3ccccc3)c3ccccc32)cc1	-29%	0%	-7%	?
CCCCC/C=C\C/C=C\C/C=C\C/C=C\CCCC(=O)OCCN	/	9%	/	/
COc1ccc(C2CC(=O)Nc3cc4c(cc32)OCO4)c(OC)c1 (configuration not stated)	?	2%	-2%	15µM*
COc1ccc(-n2c(O)c(C=NCCN(C)C)c(=O)[nH]c2=O)cc1	-23%	/	2%	-1%
CN(Cc1ccccc1)C(=O)c1ccc(NC(=O)C2CCN(C(=O)OC(C)(C)C)CC2)cc1	23µM*	2%	0%	15µM*
Nc1ccc([N+](=O)[O-])cc1O	24µM*	6%	/	22µM*
Cc1sc2ncnc(N3CCN(S(=O)(=O)c4ccc(Br)cc4)CC3)c2c1C	13µM*	/	-3%	12µM*

High-throughput results (PubChem)
